Screening data as filed in PubChem.
HP1b binding inh = HP1-beta chromodomain-methylated histone interaction inhibition | P83916 | AlphaScreen HP1-beta / biotin-H3K9me3 peptide binding | Potency, µM (doses to about 114 µM), for inactives: at the highest dose activity change, negative = inhibition, usual class: inhibitors | hit rate 0.56% among 390,000 | AID 540317; also: potency is read from the fitted curve at half-maximal effect; nearly all actives have a fitted effect of over 70% in size
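Compound inhibition of the preformed complex between 50 nM HP1-beta and 50 nM biotinylated H3K9me3 peptide was read by AlphaScreen. Buffer was PBS pH 7.4 with 0.01% Tween-20. Incubations ran 30 min at room temperature, with 10 ug/mL donor/acceptor beads.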
BAZ2B inh = blocks human BAZ2B. hit rate 4.4% among 360,000. Q9UIF8. AlphaScreen BAZ2B-H3K14Ac peptide displacement. Potency, µM (series often up to 114 µM), inactives show at the highest dose activity change, negative = inhibition, usual class: inhibitors. AID 504333; also: potency is read from the fitted curve at half-maximal effect; % is scaled to controls: 0 for no effect and ±100 for the full control effect; nearly all actives have a fitted effect of over 60% in size
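BAZ2B (50 nM) with biotin-H3(5-23)K14Ac peptide (50 nM) in PBS pH 7.4, 0.01% Tween-20, preformed 30 min, then compound 30 min at room temperature; top concentration 110uM. AlphaScreen streptavidin donor/nickel chelate acceptor beads (10 ug/mL final), 20 min dark, signal read.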
JMJD2A Tudor = JMJD2A Tudor domain (human) inhibition. Potency, µM (titrated, usually from 114 µM), without a hit: at the highest dose activity change, negative = inhibition, actives largely listed as inhibitors. O75164. AlphaScreen JMJD2A-Tudor / H3K4me3 peptide binding. hit rate 4.4% among 390,000; also: potency is read from the fitted curve at half-maximal effect; % is scaled to controls: 0 for no effect and ±100 for the full control effect; nearly all actives have a fitted effect of over 50% in size
G9a inh = G9a (human) methyltransferase inhibition | G9a H3K9 monomethylation, AlphaScreen, 2 h | Potency, µM (top dose mostly 102 µM), inactives show top-dose activity, negative = inhibition, hits mostly inhibitors | hit rate 8.8% among 350,000; also: potency is read from the fitted curve at half-maximal effect; % is scaled to controls: 0 for no effect and ±100 for the full control effect; nearly all actives have a fitted effect of over 75% in size
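AlphaScreen read-out: biotin-H3K9 peptide (500 nM) methylation by 20 nM enzyme with 20 uM SAM, 2 h at room temperature after 15 min compound preincubation; anti-monomethyl H3K9 antibody plus donor/acceptor beads, 10 min dark.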
CtBP-E1A inh = CtBP/E1A binding inhibition | AlphaScreen GST-E1A/His-CtBP binding, 1536-well; active compounds read low | activity change, % (test concentration not listed) | hit rate 0.49% among 340,000 | AID 651724; in the data active = activity change below about -65%; inconclusive = mostly about -30% to -63%; also: % is scaled to controls: 0 for no effect and ±100 for the full control effect
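GST-E1A and His-tagged CtBP (125 nM each as 5X stock) were preincubated with pin-transferred compound for 2 h at 37 °C in the dark, then glutathione donor and nickel acceptor beads were added for 1 h before AlphaScreen reading.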
Six1-Eya2 inh = inhibitors of human Six1/Eya2 interaction | activity change, % (concentration not given with the values) | Q15475+O00167 | AID 651725 | AlphaScreen GST-Six1/His-Eya2 binding, biochemical; active compounds read low | hit rate 0.56% among 360,000; in the data active = activity change below about -65%; inconclusive = mostly about -30% to -63%; also: % is scaled to controls: 0 for no effect and ±100 for the full control effect
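AlphaScreen luminescence read after one hour at 37 °C in darkness. Pin-transferred compounds met GST-Six1 and His-Eya2 protein (5X stock 250 nM/500 nM) plus glutathione donor and Ni-chelate acceptor beads (5X, 50 ug/mL).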
* marks the source's active call; other numbers are inactive results; [ ] = another dose, or the depositor's remark. In the library only some 10% were active in any assay of this set; here they are far more common. Unless noted, calls follow the shape of the dose curve; as a rule, active = well fitted inhibition curve with a large enough effect; inconclusive = small, poorly fitted or top-dose-only effect; inactive = no such curve, though single readings can be large or run the other way.

`Cc1ccc(S(=O)(=O)N2CCCc3cc(NC(=O)c4ccc(C(C)(C)C)cc4)ccc32)cc1` gave HP1b binding inh 54%, BAZ2B inh 10%, JMJD2A Tudor -3% and G9a inh 8%[59 µM].
Screening O=C(COC(=O)C1(c2ccccc2F)CCCC1)N1CCN(C(=O)c2ccco2)CC1 returned HP1b binding inh 0%, BAZ2B inh 1%, JMJD2A Tudor -2%, G9a inh 50µM*, CtBP-E1A inh 8 and Six1-Eya2 inh 0.
O=[N+]([O-])/C=C/c1cc2ccccc2[nH]1 was read as HP1b binding inh 21%, BAZ2B inh -29%, JMJD2A Tudor -29%, G9a inh 18µM* and Six1-Eya2 inh 1.
Screening COc1ccc2[nH]c(=O)c(CN(c3ccccc3)S(=O)(=O)c3ccccc3)cc2c1 returned HP1b binding inh 27%, BAZ2B inh -15%, JMJD2A Tudor -8%, G9a inh 12%, CtBP-E1A inh -4 and Six1-Eya2 inh 1.
O=C(c1ccc([N+](=O)[O-])cc1)N1CCN(c2ncc(Br)cn2)CC1 was read as HP1b binding inh 18%, BAZ2B inh 23%, JMJD2A Tudor -10%, G9a inh 1% and Six1-Eya2 inh 7.
For COc1ccc(/C=C/C(=O)Oc2ccc(C)c(C)c2)cc1OC the results were HP1b binding inh 32%, JMJD2A Tudor 26%, G9a inh 49%, CtBP-E1A inh inconclusive and Six1-Eya2 inh -5.
Screening COc1cccc(OC)c1OCCCN1CCOCC1 returned HP1b binding inh inconclusive, BAZ2B inh 50µM*, JMJD2A Tudor 2.5µM*, G9a inh inconclusive, CtBP-E1A inh -1 and Six1-Eya2 inh 12.
O=C(Cn1nnc(-c2ccc(F)cc2)n1)N1CCCCC1 was read as HP1b binding inh 30%, BAZ2B inh -16%, JMJD2A Tudor 7%, G9a inh 22%, CtBP-E1A inh 1 and Six1-Eya2 inh -4.
Screening CC(C)C[C@@H]1NC(=O)[C@H](C(C)C)NC(=O)c2cc([N+](=O)[O-])cc(I)c2NCC[C@@H](C(N)=O)NC1=O returned HP1b binding inh 23%, BAZ2B inh 79µM*, JMJD2A Tudor -20%, G9a inh 13µM*, CtBP-E1A inh 0 and Six1-Eya2 inh 4.
For Nc1ccc2c(c1)OCCOCCOCCOCCOCCO2 the results were HP1b binding inh 50%, BAZ2B inh -11%, JMJD2A Tudor -4%, G9a inh 14µM*, CtBP-E1A inh -2 and Six1-Eya2 inh -2.
Screening COc1ccc(CNC(=O)C2(c3cccs3)CCOCC2)cc1 returned HP1b binding inh 24%, BAZ2B inh 3%, JMJD2A Tudor -2% and G9a inh -38%[59 µM].
Screening O=C(c1ccco1)N1CCC2(CC1)CCN(c1ccccc1)CC2 returned G9a inh -5%[12.7 µM].
For CCCOC(=O)N[C@@H]1C(=O)N2C(C(=O)OCCC)=C(C)CS[C@H]12 the results were HP1b binding inh 27%, BAZ2B inh 12%, JMJD2A Tudor 5%, CtBP-E1A inh -10 and Six1-Eya2 inh -11.
Screening COCC(=O)Oc1c(Sc2ccccc2[N+](=O)[O-])c(C)nn1C(C)(C)C returned HP1b binding inh 2%, BAZ2B inh inconclusive, JMJD2A Tudor -13%, G9a inh 22µM*, CtBP-E1A inh 0 and Six1-Eya2 inh 4.
COc1ccccc1N1C(=O)C2C(c3ccc(F)cc3)NN(C(=O)c3ccc(C)cc3)C2C1=O (centres undefined) was read as HP1b binding inh 21%, BAZ2B inh inconclusive, JMJD2A Tudor -16%, G9a inh -36% and Six1-Eya2 inh -2.
Screening COc1ccc2c(c1)c1c(c(=O)n(CCc3ccccc3)c(=O)n1Cc1ccc(Cl)cc1)n2C returned HP1b binding inh 36%, BAZ2B inh -2%, JMJD2A Tudor 11% and G9a inh 5%[59 µM].
Screening CC(=O)c1cc(-c2ccccc2)n(CCC(=O)NCc2cccs2)c1C returned HP1b binding inh 3%, BAZ2B inh 50µM*, JMJD2A Tudor -15%, G9a inh 13%[12.7 µM], CtBP-E1A inh -11 and Six1-Eya2 inh -16.
CCn1c(C(=O)NCc2ccc(F)cc2)cc2oc3ccccc3c21 was read as HP1b binding inh 21%, BAZ2B inh 1%, JMJD2A Tudor -33% and G9a inh 1%[59 µM].
For CC(=O)Nc1ccc(Nc2nc(-c3sc(C)nc3C)cs2)cc1 the results were HP1b binding inh -2%, BAZ2B inh inconclusive, JMJD2A Tudor -26%, G9a inh inconclusive, CtBP-E1A inh -9 and Six1-Eya2 inh -12.
`C/C(Cl)=C/Cn1c(SCC(C)C)nc2c1c(=O)[nH]c(=O)n2C` gave HP1b binding inh 10%, BAZ2B inh 8%, JMJD2A Tudor 9%, G9a inh 50µM*, CtBP-E1A inh 1 and Six1-Eya2 inh 3.
For Cc1c(C(N)=O)sc(N)c1C(=O)OC(C)C the results were HP1b binding inh -22%, BAZ2B inh -24%, JMJD2A Tudor -16%, G9a inh 40µM*, CtBP-E1A inh 2 and Six1-Eya2 inh 2.
Screening Cc1ccc(CN(C)C(=O)CCc2nc3sc4c(c3c(=O)[nH]2)CCCC4)o1 returned HP1b binding inh -10%, BAZ2B inh -37%, JMJD2A Tudor 71µM*, CtBP-E1A inh -5 and Six1-Eya2 inh -11.
Screening O=C(CCc1ccccc1)Nc1ncnc2c1C(c1ccccc1)c1c(ccc3ccccc13)O2 (centres undefined) returned JMJD2A Tudor -35%.
CN1CCC(N(C)S(=O)(=O)c2ccc(NC(=O)COc3cccc(Cl)c3)cc2)CC1 was read as HP1b binding inh -2%, BAZ2B inh 3%, JMJD2A Tudor -22%, G9a inh 40µM*, CtBP-E1A inh -5 and Six1-Eya2 inh -10.
Nc1nn2c(-c3ccccc3)cc(=O)[nH]c2c1N=Nc1ccc(Br)cc1 was read as HP1b binding inh inconclusive, BAZ2B inh -37%, JMJD2A Tudor 28µM*, G9a inh 18%[59 µM] and Six1-Eya2 inh 17.
CCOc1cccc2oc(-c3ccccc3Cl)cc(=O)c12 was read as G9a inh 19%.
Screening Cc1ccc(S(=O)(=O)N(C)C)cc1NC(=O)Nc1ccccc1F returned HP1b binding inh 14%, BAZ2B inh 60%, JMJD2A Tudor -8%, G9a inh 50µM*, CtBP-E1A inh -17 and Six1-Eya2 inh -9.
